The record followed here is PubChem BioAssay (NCI).

Each structure is given as a SMILES string. This is part of a sample that, as a whole, favours compounds with a hit. Of some 83,000 tested, about 20% had one in any assay.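 Step 1: grow cells in 96-well plates. Step 2: add test compound at a single concentration. Step 3: incubate 48 h. Step 4: record percent growth.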 Unmarked numbers belong to inactive results. Calls of active or inactive are those of the source. The calls were made as follows: active = growth percent below 10; inactive = the rest.

Holding throughout (experiment): NCI-60 one-dose screen, 48 h (100 = growth as untreated, 0 = no growth, -100 = all killed)
One test relates to NCI-H23 lung. The conditions noted are these: 10 µM unless noted.
Another test deals with NCI-H226 lung. The conditions noted are these: 10 µM unless noted.
The test system of a further test is NCI-H322M lung. The conditions noted are these: 10 µM unless noted.
The test system of the next test is HOP-62 NSCLC. The conditions noted are these: 10 µM unless noted.
A further test concerns NCI-H460 lung. The conditions noted are these: 10 µM unless noted.
For a further test, the system named is HOP-92 NSCLC. The conditions noted are these: 10 µM unless noted.
The test system of the next test is NCI-H522 lung. The conditions noted are these: 10 µM.
Another test has as its system 786-0 renal. The conditions noted are these: 10 µM unless noted.
The subject of the next test is COLO 205 colon. The conditions noted are these: 10 µM unless noted.
The subject of a further test is K-562 leukemia. The conditions noted are these: 10 µM unless noted.
For a further test, the system named is MALME-3M melanoma. The conditions noted are these: 10 µM unless noted.
The subject of a further test is MDA-MB-231 breast. The conditions noted are these: 10 µM unless noted.
In a further test the test system is SF-268 CNS. The conditions noted are these: 10 µM unless noted.
The test system of the next test is SF-295 CNS. The conditions noted are these: 10 µM unless noted.
Another test deals with SF-539 CNS. The conditions noted are these: 10 µM unless noted.
A further test deals with UACC-257 melanoma. The conditions noted are these: 10 µM unless noted.
For the next test, the system named is M14 melanoma. The conditions noted are these: 10 µM unless noted.
The test system of the next test is A549/ATCC NSCLC. The conditions noted are these: 10 µM unless noted.
For the next test, the system named is DU-145 prostate. The conditions noted are these: 10 µM unless noted.
For a further test, the system named is RXF 393 renal. The conditions noted are these: 10 µM unless noted.

As for `O=C(COc1cccc(/C=C2\Oc3ccc4ccccc4c3C2=O)c1)c1ccc([N+](=O)[O-])cc1`, the growth was 93.8% with NCI-H23 lung; 85.8% in the test with NCI-H226 lung; 106% in the test on NCI-H322M lung; 87.6% in the test with HOP-62 NSCLC; 100% in the test with NCI-H460 lung; 81.2% in the test with HOP-92 NSCLC. The growth in the test with NCI-H522 lung is 35.8%; in the test on 786-0 renal it was 103%; in the test on COLO 205 colon, 114%; in the test on K-562 leukemia, 67.3%; with MALME-3M melanoma, 67.2%; in the test on MDA-MB-231 breast, 83.3%. The growth in the test with SF-268 CNS is 85.6%; in the test with SF-295 CNS, 117%; with SF-539 CNS, 46.5%; in the test with UACC-257 melanoma, 102%; in the test on M14 melanoma it was 79.4%.

Regarding `CCCCCCCCCCOC(C)=O`, the growth in the test with NCI-H23 lung is 113%; with NCI-H226 lung, 98.6%; in the test with NCI-H322M lung, 107%; in the test on HOP-62 NSCLC it was 108%; in the test on NCI-H460 lung, 110%; in the test with HOP-92 NSCLC, 89.3%. Further, the growth was 106% in the test on A549/ATCC NSCLC; 114% in the test on 786-0 renal; 116% in the test with COLO 205 colon; 112% in the test with DU-145 prostate; 107% in the test with K-562 leukemia; 108% in the test with MALME-3M melanoma. The growth in the test with MDA-MB-231 breast is 107%; with RXF 393 renal, 112%; in the test with SF-268 CNS it was 106%; in the test with SF-295 CNS it was 80%; in the test on SF-539 CNS it was 96.1%; with UACC-257 melanoma it was 94%. In addition, in the test on M14 melanoma, the growth is 106%.

With `COc1ccc(CNC(=O)c2c(C)n([O-])c3cc(F)c(F)cc3[n+]2=O)cc1`, the growth in the test with NCI-H23 lung was 41.9%; in the test with NCI-H226 lung it was 99.6%; with NCI-H322M lung it was 97.1%; in the test with HOP-62 NSCLC, 107%; in the test with NCI-H460 lung, 97.2%; in the test on HOP-92 NSCLC, 89.1%. Moreover, the growth with NCI-H522 lung was 77.9%; in the test on 786-0 renal, 92.9%; in the test with COLO 205 colon, 131%; in the test on K-562 leukemia, 46.5%; in the test on MALME-3M melanoma, 111%; in the test with MDA-MB-231 breast, 76.3%. In addition, the growth is 88.7% with SF-268 CNS; 57.1% in the test with SF-295 CNS; 96.9% in the test with SF-539 CNS; 98% in the test on UACC-257 melanoma; 90.5% with M14 melanoma.

For the compound `Cc1ccc(-c2cc(-c3ccccc3)n(-c3ccccc3)n2)cc1`, the growth with NCI-H23 lung is 95.9%; in the test with NCI-H226 lung, 97.9%; in the test on NCI-H322M lung, 97.3%; with HOP-62 NSCLC it was -2.85% (active); in the test on NCI-H460 lung, 104%; in the test on HOP-92 NSCLC, 108%. In addition, the growth in the test on NCI-H522 lung was 79%; with 786-0 renal, 92.9%; with COLO 205 colon, 112%; in the test on K-562 leukemia, 81.2%; in the test with MALME-3M melanoma it was 87.6%; in the test with MDA-MB-231 breast, 112%. The growth in the test with SF-268 CNS was 98.3%; with SF-295 CNS, 156%; with SF-539 CNS, 115%; in the test with UACC-257 melanoma it was 98.1%; with M14 melanoma, 110%.

On to `CC(=O)Nc1ccc(C(=O)COc2cccc(/C=C3\CCc4ccccc4C3=O)c2)cc1`, for which the growth in the test with NCI-H23 lung is 84.4%; in the test with NCI-H226 lung, 70.7%; with NCI-H322M lung, 105%; in the test with HOP-62 NSCLC, 104%; with NCI-H460 lung, 97.1%; in the test on HOP-92 NSCLC it was 70.8%. Further, the growth was 63.1% in the test with NCI-H522 lung; 92.9% in the test with 786-0 renal; 130% with COLO 205 colon; 36.8% in the test on K-562 leukemia; 19.6% in the test on MALME-3M melanoma; 90% with MDA-MB-231 breast. The growth was 90.1% in the test with SF-268 CNS; 486% with SF-295 CNS; 96.7% in the test on SF-539 CNS; 89.8% in the test with UACC-257 melanoma; 104% with M14 melanoma.

As to `COC(=O)c1cc2c(/C=C3/NC(=S)NC3=O)coc2n1C`, the growth was 103% with NCI-H23 lung; 110% in the test on NCI-H226 lung; 87.1% in the test with NCI-H322M lung; 89.3% in the test with HOP-62 NSCLC; 115% with NCI-H460 lung; -38.5% (active) with HOP-92 NSCLC. Moreover, the growth in the test on A549/ATCC NSCLC was 104%; with 786-0 renal, 98.2%; in the test with COLO 205 colon it was 97.7%; in the test on DU-145 prostate, 134%; in the test on K-562 leukemia it was 95.6%; with MALME-3M melanoma, 58.4%. Also, the growth is 82.2% in the test on MDA-MB-231 breast; 38.4% with RXF 393 renal; 37.7% in the test on SF-268 CNS; 45.2% in the test with SF-295 CNS; 82.2% in the test on SF-539 CNS; 107% in the test on UACC-257 melanoma.

`O=C(COc1cccc(/C=C2\Oc3ccc4ccccc4c3C2=O)c1)c1ccc(Cl)cc1`: the growth is 28.3% in the test with NCI-H23 lung; 91.9% in the test on NCI-H226 lung; 108% in the test on NCI-H322M lung; 101% in the test with HOP-62 NSCLC; 114% with NCI-H460 lung; 81.9% in the test with HOP-92 NSCLC. The growth in the test with NCI-H522 lung was 38%; in the test on 786-0 renal, 105%; in the test with COLO 205 colon, 102%; in the test on K-562 leukemia it was 122%; in the test with MALME-3M melanoma, 69.4%; in the test with MDA-MB-231 breast, 84.7%. The growth is 88.8% in the test with SF-268 CNS; 104% in the test on SF-295 CNS; 68.2% in the test on SF-539 CNS; 95.6% with UACC-257 melanoma; 83.6% in the test with M14 melanoma.

`COc1ccc(CNC(=O)c2c(C)n([O-])c3ccccc3[n+]2=O)cc1`: the growth in the test with NCI-H23 lung is 93.8%; in the test on NCI-H226 lung it was 102%; in the test on NCI-H322M lung it was 144%; in the test on HOP-62 NSCLC it was 94.3%; in the test with NCI-H460 lung, 112%; in the test with HOP-92 NSCLC it was 82.6%. For the same compound, the growth in the test with NCI-H522 lung was -15.1% (active); in the test on 786-0 renal, 101%; in the test on COLO 205 colon, 122%; with K-562 leukemia, 94.9%; with MALME-3M melanoma, 153%; in the test on MDA-MB-231 breast it was 103%. The growth in the test on SF-268 CNS is 99.7%; in the test with SF-295 CNS it was 111%; in the test with SF-539 CNS, 112%; with UACC-257 melanoma it was 90.4%; with M14 melanoma, 104%.

Regarding `CC(=O)OC1Oc2cc(C)c(C)cc2-c2oc(=O)c(-c3ccccc3)cc21` (configuration not stated), the growth in the test on NCI-H23 lung was 46.3%; in the test on NCI-H226 lung it was -6.38% (active); in the test on NCI-H322M lung, 33.5%; in the test with HOP-62 NSCLC it was 48%; in the test on NCI-H460 lung it was 4.89% (active); in the test with HOP-92 NSCLC, -41.5% (active). Moreover, the growth in the test on A549/ATCC NSCLC was 24.8%; with 786-0 renal it was 33.5%; in the test with COLO 205 colon, 0.826% (active); in the test with DU-145 prostate, 15%; in the test on K-562 leukemia, -0.66% (active); in the test on MALME-3M melanoma, -4.37% (active). The growth in the test with MDA-MB-231 breast was 43.7%; with RXF 393 renal, -35.3% (active); with SF-268 CNS, 36.8%; with SF-295 CNS, -39.9% (active); with SF-539 CNS, -37.1% (active); with UACC-257 melanoma, 74.5%.
